Reference: PubChem BioAssay AID1159580 (chemical genetic matrix, 2015)
Among all 5,500 compounds or so, about 2,000 (36%) were called active. About 18% were inconclusive and are not listed. No stated cut-off is given here; in the data, active means normalized growth mostly below about 0.91 (no sharp cut-off); inconclusive means no clear call, values can overlap the other calls; inactive means mostly above about 0.92. The list shows a part of the results.

Assay: chemical genetic growth profiling, strain panel (AID 1159580);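 further: tested at 20 µM; growth read once vehicle control cultures reached saturation at 30 °C; 1 = growth at the plate median or of vehicle wells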
Details: growth OD

Measured: normalized growth

Oc1ccc(Cl)cc1Cc1cc(Cl)ccc1O
active: S. cerevisiae deletion strains, locus YJR075W, strain HOC1, stronger effect = lower value 0.0746 | S. cerevisiae deletion strains, locus YKL009W, strain mrt4, stronger effect = lower value 0.092 | S. cerevisiae deletion strains, locus YKL068W, stronger effect = lower value 0.101 | S. cerevisiae deletion strains, locus YKL085W, strain MDH1 (second series), stronger effect = lower value 0.0549 | S. cerevisiae deletion strains, locus YKL085W, strain MDH1, stronger effect = lower value 0.0549 | S. cerevisiae deletion strains, locus YKL160W, strain elf1, stronger effect = lower value 0.0693 | S. cerevisiae deletion strains, locus YKL190W, strain CNB1, stronger effect = lower value 0.0512 | S. cerevisiae deletion strains, locus YKR001C, strain vps1, stronger effect = lower value 0.0604 | S. cerevisiae deletion strains, locus YKR026C, strain gcn3, stronger effect = lower value 0.13 | S. cerevisiae deletion strains, locus YKR091W, strain srl3, stronger effect = lower value 0.0642 | S. cerevisiae deletion strains, locus YLL001W, strain dnm1, stronger effect = lower value 0.113 | S. cerevisiae deletion strains, locus YLL026W, stronger effect = lower value 0.0579 | S. cerevisiae deletion strains, locus YLL041C, strain sdh2, stronger effect = lower value 0.0645 | S. cerevisiae deletion strains, locus YLR027C, strain aat2, stronger effect = lower value 0.0566 | S. cerevisiae deletion strains, locus YLR039C, strain RIC1, stronger effect = lower value 0.0807 | S. cerevisiae deletion strains, locus YLR058C, strain SHM2, stronger effect = lower value 0.0611 | S. cerevisiae deletion strains, locus YLR102C, strain apc9, stronger effect = lower value 0.0602 | S. cerevisiae deletion strains, locus YLR113W, strain HOG1, stronger effect = lower value 0.165 | S. cerevisiae deletion strains, locus YLR221C, strain rsa3, stronger effect = lower value 0.0636 | S. cerevisiae deletion strains, locus YLR258W, strain gsy2, stronger effect = lower value 0.0643 | S. cerevisiae deletion strains, locus YLR262C, strain YPT6 (second series), stronger effect = lower value 0.0751 | S. cerevisiae deletion strains, locus YLR262C, strain YPT6, stronger effect = lower value 0.101 | S. cerevisiae deletion strains, locus YLR268W, strain sec22, stronger effect = lower value 0.0687 | S. cerevisiae deletion strains, locus YLR320W, strain mms22, stronger effect = lower value 0.0873 | S. cerevisiae deletion strains, locus YLR330W, strain CHS5, stronger effect = lower value 0.0555 | S. cerevisiae deletion strains, locus YLR342W, strain FKS1 (second series), stronger effect = lower value 0.0854 | S. cerevisiae deletion strains, locus YLR342W, strain FKS1, stronger effect = lower value 0.0648 | S. cerevisiae deletion strains, locus YLR357W, strain rsc2, stronger effect = lower value 0.273 | S. cerevisiae deletion strains, locus YLR370C, strain arc18, stronger effect = lower value 0.108 | S. cerevisiae deletion strains, locus YLR371W, strain rom2, stronger effect = lower value 0.0629 | S. cerevisiae deletion strains, locus YLR384C, strain iki3, stronger effect = lower value 0.118 | S. cerevisiae deletion strains, locus YLR418C, strain cdc73, stronger effect = lower value 0.098 | S. cerevisiae deletion strains, locus YML016C, strain PPZ1, stronger effect = lower value 0.0858 | S. cerevisiae deletion strains, locus YML032C, strain rad52, stronger effect = lower value 0.0693 | S. cerevisiae deletion strains, locus YML120C, strain ndi1, stronger effect = lower value 0.0588 | S. cerevisiae deletion strains, locus YML124C, strain tub3, stronger effect = lower value 0.0644 | S. cerevisiae deletion strains, locus YMR058W, strain fet3, stronger effect = lower value 0.131 | S. cerevisiae deletion strains, locus YMR078C, strain ctf18, stronger effect = lower value 0.071 | S. cerevisiae deletion strains, locus YMR125W, strain sto1, stronger effect = lower value 0.0949 | S. cerevisiae deletion strains, locus YMR129W, stronger effect = lower value 0.0627 | S. cerevisiae deletion strains, locus YMR205C, strain PFK2, stronger effect = lower value 0.102 | S. cerevisiae deletion strains, locus YMR223W, strain ubp8, stronger effect = lower value 0.066 | S. cerevisiae deletion strains, locus YMR231W, strain pep5, stronger effect = lower value 0.085 | S. cerevisiae deletion strains, locus YMR263W, strain SAP30, stronger effect = lower value 0.0643 | S. cerevisiae deletion strains, locus YMR307W, strain GAS1, stronger effect = lower value 0.145 | S. cerevisiae deletion strains, locus YNL067W, strain RPL9B, stronger effect = lower value 0.0779 | S. cerevisiae deletion strains, locus YNL071W, strain lat1, stronger effect = lower value 0.0636 | S. cerevisiae deletion strains, locus YNL128W, strain TEP1, stronger effect = lower value 0.0892 | S. cerevisiae deletion strains, locus YNL153C, strain GIM3, stronger effect = lower value 0.0714 | S. cerevisiae deletion strains, locus YNL183C, strain NPR1, stronger effect = lower value -0.00267 | S. cerevisiae deletion strains, locus YNL209W, strain ssb2, stronger effect = lower value 0.0857 | S. cerevisiae deletion strains, locus YNL233W, strain BNI4, stronger effect = lower value 0.056 | S. cerevisiae deletion strains, locus YNL248C, strain rpa49, stronger effect = lower value 0.109 | S. cerevisiae deletion strains, locus YNL250W, strain rad50, stronger effect = lower value 0.0758 | S. cerevisiae deletion strains, locus YNL271C, strain bni1, stronger effect = lower value 0.0676 | S. cerevisiae deletion strains, locus YNL298W, strain CLA4, stronger effect = lower value 0.0642 | S. cerevisiae deletion strains, locus YNL307C, strain MCK1, stronger effect = lower value 0.0664 | S. cerevisiae deletion strains, locus YNL322C, strain KRE1 (second series), stronger effect = lower value 0.0828 | S. cerevisiae deletion strains, locus YNL322C, strain KRE1, stronger effect = lower value 0.0618 | S. cerevisiae deletion strains, locus YNR049C, strain mso1, stronger effect = lower value 0.109 | S. cerevisiae deletion strains, locus YNR052C, strain pop2, stronger effect = lower value 0.0645 | S. cerevisiae deletion strains, locus YOL006C, strain TOP1, stronger effect = lower value 0.0992 | S. cerevisiae deletion strains, locus YOL012C, strain htz1 0.176 | S. cerevisiae deletion strains, locus YOL147C, strain pex11, stronger effect = lower value 0.0563 | S. cerevisiae deletion strains, locus YOR001W, strain rrp6, stronger effect = lower value 0.0685 | S. cerevisiae deletion strains, locus YOR061W, strain CKA2, stronger effect = lower value 0.0631 | S. cerevisiae deletion strains, locus YOR069W, strain VPS5, stronger effect = lower value 0.0593 | S. cerevisiae deletion strains, locus YOR070C, strain gyp1, stronger effect = lower value 0.0618 | S. cerevisiae deletion strains, locus YOR080W, strain dia2, stronger effect = lower value 0.0748 | S. cerevisiae deletion strains, locus YOR083W, strain WHI5, stronger effect = lower value 0.0694 | S. cerevisiae deletion strains, locus YOR106W, strain vam3, stronger effect = lower value 0.0658 | S. cerevisiae deletion strains, locus YOR136W, strain idh2, stronger effect = lower value 0.0708 | S. cerevisiae deletion strains, locus YOR144C, strain elg1, stronger effect = lower value 0.0576 | S. cerevisiae deletion strains, locus YOR184W, strain ser1, stronger effect = lower value 0.0699 | S. cerevisiae deletion strains, locus YOR231W, strain MKK1, stronger effect = lower value 0.123 | S. cerevisiae deletion strains, locus YOR265W, strain rbl2, stronger effect = lower value 0.0619 | S. cerevisiae deletion strains, locus YOR270C, strain vph1, stronger effect = lower value 0.101 | S. cerevisiae deletion strains, locus YOR290C, strain snf2, stronger effect = lower value 0.0874 | S. cerevisiae deletion strains, locus YOR316C, strain cot1, stronger effect = lower value 0.0588 | S. cerevisiae deletion strains, locus YPL051W, strain arl3, stronger effect = lower value 0.0629 | S. cerevisiae deletion strains, locus YPL055C, strain LGE1, stronger effect = lower value 0.0724 | S. cerevisiae deletion strains, locus YPL078C, strain atp4, stronger effect = lower value 0.0851 | S. cerevisiae deletion strains, locus YPL106C, strain sse1, stronger effect = lower value 0.107 | S. cerevisiae deletion strains, locus YPL240C, strain hsp82, stronger effect = lower value 0.0585 | S. cerevisiae deletion strains, locus YPL241C, strain CIN2, stronger effect = lower value 0.0663 | S. cerevisiae deletion strains, locus YPL256C, strain CLN2, stronger effect = lower value 0.114 | S. cerevisiae deletion strains, locus YPR119W, strain clb2, stronger effect = lower value 0.0612 | S. cerevisiae deletion strains, locus YPR141C, strain kar3, stronger effect = lower value 0.0922 | S. cerevisiae deletion strains, locus YPR163C, strain tif3, stronger effect = lower value 0.07 | S. cerevisiae deletion strains, locus YPR167C, strain met16, stronger effect = lower value 0.0608 | S. cerevisiae deletion strains, strain wtn01, stronger effect = lower value 0.065 | S. cerevisiae strains, strain wild type, stronger effect = lower value 0.051
